Laboratory results published in PubChem BioAssay (NCI).
This is part of a sample that, as a whole, favours compounds with a hit. Of some 79,000 tested, about 15% had one in any assay. The source made the active and inactive calls. Cut-off read from the data, not from the text of the source: active = growth inhibition above about 70%; inactive = the rest.

Columns and labels:
[1] = NCI Yeast Anticancer Drug Screen. Data for the rad50 strain (AID 155);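 note: 0% = growth of vehicle-only cultures of the same strain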; settings: S. cerevisiae rad50 strain growth inhibition; at 50.0 µM; hits give high values
Outline: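 DNA repair mutant yeast, compound exposure, growth read-out; inhibition is taken relative to vehicle.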

[2] = NCI Yeast Anticancer Drug Screen. Data for the mec2-1 strain (AID 157); settings: S. cerevisiae mec2-1 strain, at 50.0 µM, hits give high values
Outline: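 Yeast mec2-1 mutant treated with compound. Readout: growth inhibition vs vehicle controls.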

[3] = NCI Yeast Anticancer Drug Screen. Data for the sgs1 mgt1 strain (AID 161);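 note: 0% = growth of cultures given vehicle only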; settings: S. cerevisiae sgs1 mgt1 strain, at 50.0 µM, hits give high values
Outline: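 Test agents were incubated with a DNA-repair-mutant yeast strain. Growth was then read and compared against vehicle-treated controls.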

[4] = NCI Yeast Anticancer Drug Screen. Data for the cln2 rad14 strain (AID 165);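 note: 0% = growth equal to vehicle treated cultures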; settings: S. cerevisiae cln2 rad14 strain, at 50.0 µM, hits give high values
Outline: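 cln2 rad14 yeast strain; compound exposure; growth inhibition read vs vehicle controls.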

[5] = NCI Yeast Anticancer Drug Screen. Data for the bub3 strain (AID 167); settings: S. cerevisiae bub3 mutant strain, at 50.0 µM, hits give high values
Outline: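 In this screen, a yeast mutant lacking normal mitotic checkpoint function is challenged with compound. Relative growth versus vehicle gives the inhibition value.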

[6] = NCI Yeast Anticancer Drug Screen. Data for the mlh1 rad18 strain (AID 175); settings: S. cerevisiae mlh1 rad18 strain growth inhibition; at 50.0 µM; hits give high values
Outline: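 Yeast w/ defined DNA-repair lesions; compound exposure; growth vs vehicle controls → % inhibition.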

Measured: growth inhibition

CCN(CC)CCSC(=O)c1ccc([N+](=O)[O-])cc1
inactive: [1] 20.1% | [2] 7.7% | [3] 15.6% | [4] 19.8% | [5] 38.5% | [6] 8.1%

CCCC(=O)OCCOc1ccccc1
inactive: [1] 18.1% | [2] 2.3% | [3] 11% | [4] 7.2% | [5] 0.8% | [6] 2.5%

CCN(CC)S(=O)(=O)c1ccc(N)cc1
inactive: [1] 26.1% | [2] 2.15% | [3] 25.4% | [4] -13.9% | [5] -2.2% | [6] 8.4%

Cc1cc(N)ccc1[N+](=O)[O-]
inactive: [1] 2.2% | [2] 31% | [3] 9% | [4] -29.1% | [5] 11.7% | [6] 1.75%

O=C(CCCN1CCC(O)(c2ccc(Cl)cc2)CC1)c1ccc(N2CCC(O)CC2)cc1
inactive: [1] 0.8% | [2] -2.05% | [3] -0.65% | [4] -44.6% | [5] 4.4% | [6] 1.1%

NC1=NC2(COC(c3ccccc3)(c3ccccc3)c3ccccc3)OC(COC(c3ccccc3)(c3ccccc3)c3ccccc3)C(O)C2O1 (centres undefined)
inactive: [1] 28.4% | [2] -5.4% | [3] 30.6% | [4] 5.25% | [5] 34.4% | [6] 13.4%

c1ncncn1
inactive: [1] 7.5% | [2] 5.95% | [3] 10.1% | [4] 3.05% | [5] 5.25% | [6] -7.85%

C/C(=N\NC(N)=S)c1cc(C)c(C)cc1C
inactive: [1] 34.3% | [2] 5.55% | [3] 50% | [4] 17.2% | [5] -7.95% | [6] 65.8%

CCOc1cccc(N(CC)CC)c1
inactive: [1] 33.9% | [2] 2.05% | [3] -20% | [4] -64.5% | [5] -14.2% | [6] 13.4%

Clc1ccccc1C1OCCCO1
inactive: [1] -0.95% | [2] 15.1% | [3] -22.4% | [4] -29.8% | [5] -8.1% | [6] -6.1%

CC(C(=O)n1c2ccccc2c2ccccc21)N(c1ccccc1)c1ccccc1 (centres undefined)
inactive: [1] -16.8% | [2] -15.1% | [3] -30.2% | [4] 9.15% | [5] -29.4% | [6] -19.6%

c1ccc(Cn2c(-c3ccccc3)c[n+]3ccccc23)cc1
inactive: [1] -11.4% | [2] -10.1% | [3] 5.35% | [4] -49.4% | [5] 10.3% | [6] -6.4%

Cc1nc(-c2cc3c(ccc4ccccc43)oc2=O)cs1
inactive: [1] 21.5% | [2] -8.85% | [3] -4.45% | [4] 25.8% | [5] -4.4% | [6] -21.5%

CNc1ncnc2[nH]cc([N+](=O)[O-])c12
inactive: [1] 6.45% | [2] 1.95% | [3] 10.1% | [4] 9.05% | [5] 3.9% | [6] 33.6%

O=C(c1nc2ccc([N+](=O)[O-])cc2[nH]c1=O)C(O)c1ccc([N+](=O)[O-])cc1 (centres undefined)
inactive: [1] -1.9% | [2] -6.2% | [3] 12.9% | [4] 10.1% | [5] -25.4% | [6] 31.5%

CC1=Nc2ccccc2C1(C)C
inactive: [1] 8.25% | [2] 8.8% | [3] 15% | [4] 21.2% | [5] 4.55% | [6] 9.3%

Cc1ccc2[nH]c(=O)[nH]c2c1
inactive: [1] -13.6% | [2] -6.2% | [3] -0.25% | [4] -5.3% | [5] 2.15% | [6] -22.4%

CCOC(=O)C(CCN(C)C)C(=O)OCC
inactive: [1] 5.75% | [2] -10.2% | [3] 2.8% | [4] 1.1% | [5] -23.1% | [6] 14.2%

O=C1C=CC(Nc2ccc(Cl)c(Cl)c2)C1Nc1ccc(Cl)c(Cl)c1 (centres undefined)
inactive: [1] 39.5% | [2] 36.1% | [3] 42.8% | [4] 28.6% | [5] 26.7% | [6] 45%

CCC1CCC(CC)C1OC(C)=O (centres undefined)
inactive: [1] -31.1% | [2] -27.7% | [3] -12.3% | [4] -26.4% | [5] -28.7% | [6] -21.6%

Cc1cc(=O)oc2cc(OC(=O)Nc3ccc(F)c([N+](=O)[O-])c3)ccc12
inactive: [1] 7.85% | [2] 45.2% | [3] 27.1% | [4] -11.8% | [5] 53.9% | [6] 12.5%

CCCCCCCCCCCCCCCCCCC1=CC(=O)c2ccccc2C1=O
inactive: [1] 16.1% | [2] 3% | [3] 25.6% | [4] 31% | [5] 8.4% | [6] 14.9%

CC(=O)OC1OC(c2ccoc2)C[C@@]12C1CCC3O[C@]3(C)[C@]1(C)C[C@H](OC(C)=O)[C@H]2C (some centres undefined)
inactive: [1] -0.5% | [2] -14.5% | [3] -41.5% | [4] -13.6% | [5] -32.1% | [6] -13.2%

C[Si](C)(C)O[Si](C)(C)CCl
inactive: [1] -28.9% | [2] -12.4% | [3] -3.1% | [4] -10.2% | [5] -6.2% | [6] -34.2%

CC1=NN(c2cc(Cl)c(S(=O)(=O)O)cc2Cl)C(=O)C1N=Nc1ccc(S(=O)(=O)O)cc1 (centres undefined)
inactive: [1] -6.3% | [2] -19.8% | [3] -8% | [4] 2.05% | [5] -5.8% | [6] -0.9%

COc1ccc(-c2oc3cc(OC)c(OC)c(OC)c3c(=O)c2O)cc1O
inactive: [1] 62.5% | [2] 50.5% | [4] 44.8% | [5] 65.4%
active: [3] 77.6% | [6] 70.2%

CC(=O)OCC(=O)[C@@]1(O)CC[C@H]2[C@@H]3C[C@H](Cl)C4=CC(=O)C=C[C@]4(C)[C@H]3C(=O)C[C@@]21C
inactive: [1] 15.4% | [2] 3% | [3] 47.5% | [4] 49.5% | [5] -7.75% | [6] 39.5%

CCOC(=O)C1=C(C)C/C(=N/NC(N)=O)CC1
inactive: [1] 6.35% | [2] -17.9% | [3] -0.95% | [4] 0.05% | [5] -0.95% | [6] -7.85%

Nc1ccc(N2CCN(c3ccc(N)cc3)CC2)cc1
inactive: [1] 12.2% | [2] -9.95% | [3] 16% | [4] 10.2% | [5] 12.3% | [6] 15.8%

CC(=O)N=c1ccc2nc(N)nn(O)c-2c1
inactive: [1] 9.5% | [2] 0.05% | [3] -10.4% | [4] -4.95% | [5] -33.6% | [6] -26.6%

Cc1ccnc(Nc2nnc(Nc3cc(C)ccn3)c3ccccc23)c1
inactive: [1] -20.8% | [2] -12.6% | [3] -5.85% | [4] -22% | [5] -3.8% | [6] -4.45%

CCCCCCCCCCCCCCCCC/C(CC)=N/Nc1ccc([N+](=O)[O-])cc1[N+](=O)[O-]
inactive: [1] -16.9% | [2] 3.9% | [3] -24.6% | [4] -38.8% | [5] -3.2% | [6] -9.1%

O=C(NC(=O)c1ccccc1)OC(c1ccccc1)C1CO1 (centres undefined)
inactive: [1] -0.7% | [2] 9.65% | [3] 11.4% | [4] 8.55% | [5] -34.1% | [6] 18.8%

O=C1CC(Cc2n[nH]c3c2CCC3)CC(=O)N1
inactive: [1] -8.25% | [2] 2.65% | [3] -10.2% | [4] -16.4% | [5] -10% | [6] -13.2%

O=C1CCCc2ccccc21
inactive: [1] -2.35% | [2] -11.3% | [3] -29.9% | [4] -30.3% | [5] -14% | [6] 1%

CCCCCCC(=O)/C=C/c1ccccc1Cl
inactive: [1] -12.2% | [2] -29.6% | [3] -1.35% | [4] 10.3% | [5] 15.1% | [6] 10.1%

CCOC(=O)c1cnc2nc[nH]n2c1=O
inactive: [1] -52.8% | [2] -54.5% | [3] -11.2% | [4] 11.6% | [5] -67% | [6] -36.5%

CCCCCOC(=O)c1c(Cl)c(Cl)c(C(=O)OCCCCC)c(Cl)c1Cl
inactive: [1] -18.2% | [2] -39% | [3] 0.85% | [4] -6.85% | [5] -6.5% | [6] -9%

O=c1n(-c2ccccc2)c(=O)n2c(-c3ccccc3)c(-c3ccccc3)n12
inactive: [1] 38.5% | [2] -23.7% | [3] -36.5% | [4] -12.6% | [5] -23.6% | [6] -30.8%
